Results filed as inconclusive are left out. The source made the active and inactive calls. The calls were made as follows: active = hit-call score of the fitted dose curve at least 0.9, where 1 is the maximum; inconclusive = response in the unintended direction; inactive = score below 0.9.
tested on: not listed separately; test: TOX21_p53_BLA_p5_viability: Viability Assessment in the Tox21 HCT-116 p53 Agonism Beta-lactamase Assay, Phase 5 (AID 2283600)
Outline: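 Compounds, pinned from DMSO at 217-fold dilution, were left on the cells for 16 h. The viability endpoint was ATP content measured by CellTiter-Glo luminescence, where falling signal reflects cytotoxicity.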

Row | Structure (SMILES) | outcome
1 | C[C@]12CCC(=O)C=C1C=C[C@@H]1[C@@H]2CC[C@@]2(C)[C@H]1CC[C@@]21CCC(=O)O1 | inactive
2 | C=C1CC2C3CCC4=CC(=O)C=C[C@]4(C)[C@@]3(F)[C@@H](O)C[C@]2(C)[C@@]1(O)C(=O)COC(C)=O (stereo partly specified) | inactive
3 | CC(=O)c1ccc2c(c1)N(CCCN1CCN(CCO)CC1)c1ccccc1S2 | inactive
4 | CC(C(=O)O)c1ccc(N2Cc3ccccc3C2=O)cc1 (stereo unspecified) | inactive
5 | C[C@H](CCC(=O)O)[C@H]1CC[C@H]2[C@@H]3[C@H](O)C[C@@H]4C[C@H](O)CC[C@]4(C)[C@H]3C[C@H](O)[C@]12C | inactive
6 | CCCCCCCCCCCCCC[N+](C)(C)Cc1ccccc1 | inactive
7 | CC(=NO)C(C)=NO | inactive
8 | CCCC(=O)CC | inactive
9 | Nc1ccc(NC(=O)c2ccc(N)cc2)cc1 | inactive
10 | CC(=O)OCC(=O)[C@@]1(OC(C)=O)[C@@H](C)C[C@H]2[C@@H]3C[C@H](F)C4=CC(=O)C=C[C@]4(C)[C@@]3(F)[C@@H](O)C[C@@]21C | inactive
11 | CC1CCCNC1 (stereo unspecified) | inactive
12 | CC(C)[N+](C)(C)CC(O)COc1cccc2ccccc12 (stereo unspecified) | inactive
13 | O=P(O)(O)CP(=O)(O)O | inactive

target: Cellular tumor antigen p53 (Homo sapiens) (UniProt P04637); test: TOX21_p53_BLA_p4_ratio: Tox21 HCT-116 p53 Agonism Beta-lactamase Assay, Ratio, Phase 4 (AID 2283601)
Sequence (P04637 whole entry, looked up): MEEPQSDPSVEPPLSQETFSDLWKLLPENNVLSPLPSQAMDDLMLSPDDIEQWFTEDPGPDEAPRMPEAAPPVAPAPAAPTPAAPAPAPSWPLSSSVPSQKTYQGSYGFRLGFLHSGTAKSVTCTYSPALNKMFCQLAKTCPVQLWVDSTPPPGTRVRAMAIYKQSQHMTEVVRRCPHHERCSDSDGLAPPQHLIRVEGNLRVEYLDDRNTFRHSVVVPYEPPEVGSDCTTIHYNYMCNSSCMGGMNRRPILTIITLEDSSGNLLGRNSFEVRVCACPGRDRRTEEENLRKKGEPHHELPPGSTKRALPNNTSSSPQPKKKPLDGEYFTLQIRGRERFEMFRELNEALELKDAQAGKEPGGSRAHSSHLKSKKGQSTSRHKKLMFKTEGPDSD
Outline: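 Signal is the blue/green (460nm/530nm) ratio of cleaved versus uncleaved CCF4-AM substrate, read after 2 h substrate loading. Cells were HCT116 carrying the p53-responsive beta-lactamase reporter, dosed 16 h at 37C, 5% CO2; CellTiter-Glo measured in parallel.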

Row | Structure (SMILES) | outcome | AC50
14 | CC[C@@H]([C@H](C)O)n1ncn(-c2ccc(N3CCN(c4ccc(OC[C@@H]5CO[C@@](Cn6cncn6)(c6ccc(F)cc6F)C5)cc4)CC3)cc2)c1=O | inactive | –
15 | O=C(O)CCCC/C=C(\c1ccccc1)c1cccnc1 | inactive | –
16 | COc1ccc(CCN(C)CCCC(C#N)(c2cc(OC)c(OC)c(OC)c2)C(C)C)cc1OC (stereo unspecified) | inactive | –
17 | CCN(O)CC | inactive | –
18 | CCOC(=O)c1cccnc1 | inactive | –
19 | CCCCCCCCCCCBr | inactive | –
20 | CC(C)(C(=O)c1cccnc1)c1cccnc1 | inactive | –
21 | CN1CCN(C2Cc3ccccc3Sc3ccc(Cl)cc32)CC1 (stereo unspecified) | inactive | –
22 | O=S(=O)(O)c1ccc2c(N=Nc3ccc(S(=O)(=O)O)c4ccccc34)c(O)c(S(=O)(=O)O)cc2c1 | inactive | –
23 | CO[C@@H]1[C@@H](O[C@@H]2O[C@H](C)[C@@H](O[C@H]3C[C@@](C)(O)[C@@H](O)[C@H](C)O3)[C@H](N(C)C)[C@H]2O)[C@@H](CC=O)C[C@@H](C)[C@@H](O[C@@H]2CC[C@H](N(C)C)[C@@H](C)O2)/C=C/C=C/C[C@@H](C)OC(=O)C[C@H]1OC(C)=O | inactive | –
24 | C[C@@H]1C[C@H]2[C@@H]3CCC4=CC(=O)C=C[C@]4(C)[C@@]3(Cl)[C@@H](O)C[C@]2(C)[C@@]1(OC(=O)c1ccco1)C(=O)CCl | inactive | –
25 | OCC(S)CS (stereo unspecified) | inactive | –
26 | CCCCCCC | inactive | –
27 | CC(CCl)OC(C)CCl (stereo unspecified) | inactive | –
28 | Cc1nc2ccccn2c(=O)c1CCN1CCC(C(=O)c2ccc(F)cc2)CC1 | inactive | –
29 | NS(=O)(=O)c1cc(C2(O)NC(=O)c3ccccc32)ccc1Cl (stereo unspecified) | inactive | –
30 | C=C1CC2C3CCC4=CC(=O)C=C[C@]4(C)[C@@]3(F)[C@@H](O)C[C@]2(C)[C@@]1(O)C(=O)COC(C)=O (stereo partly specified) | inactive | –
31 | Cc1c(C)c2c(c(C)c1OC(=O)CCC(=O)OCCO)CCC(C)(CCCC(C)CCCC(C)CCCC(C)C)O2 (stereo unspecified) | – | 37.8 µM (active)
32 | CC(C(=O)O)c1ccc(N2Cc3ccccc3C2=O)cc1 (stereo unspecified) | inactive | –
33 | C[C@H](CCC(=O)O)[C@H]1CC[C@H]2[C@@H]3[C@H](O)C[C@@H]4C[C@H](O)CC[C@]4(C)[C@H]3C[C@H](O)[C@]12C | inactive | –
34 | CCCCCCCCCCCCCC[N+](C)(C)Cc1ccccc1 | – | 43.7 µM (active)
35 | CC(=NO)C(C)=NO | inactive | –
36 | CCCC(=O)CC | inactive | –
37 | Nc1ccc(NC(=O)c2ccc(N)cc2)cc1 | inactive | –
38 | CC1CCCNC1 (stereo unspecified) | inactive | –
39 | CC(C)[N+](C)(C)CC(O)COc1cccc2ccccc12 (stereo unspecified) | inactive | –
40 | CC(=O)c1ccc2c(c1)N(CCCN1CCC(CCO)CC1)c1ccccc1S2 | inactive | –
41 | O=P(O)(O)CP(=O)(O)O | inactive | –

Reference: PubChem BioAssay (EPA / NIEHS)
